The results in this text go back to PubChem BioAssay (Tox21).

Molecules are shown by their SMILES. Several values for one entry are separate records, joined by “and”; a condition that tells them apart may be missing. Identical values can stand only once. Records with an inconclusive call do not appear. Some compounds were tested as several samples or in several runs, with calls that do not always agree. Activity calls are given as the source filed them. Unless noted, calls follow the shape of the dose curve; as a rule, active = well fitted curve in the direction sought with a large enough effect in the repeat runs; inconclusive = weak or mixed curves; inactive = no such curve, though single readings can be large; an effect the other way counts as inactive or inconclusive.

The nature of test [1]: qHTS assay to identify small molecule agonists of the hypoxia (HIF-1) signaling pathway - cell viability counter screen (AID 1224844; calls by dose curve; also: nearly all actives have a fitted effect of over 50% in size; also: potency is read from the fitted curve at half-maximal effect). In a few lines:
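Cells (HRE-bla ME-180, 2,000 per well) sat 5 hrs at 37C, got compound for 17 hrs, were read for CCF4-AM FRET, and were finally lysed with CellTiter-Glo for a 30 min room-temperature luminescence read.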
For orientation: In qHTS, concentration-response curves come from the screen itself.

Test [2] in a line: qHTS assay to identify small molecule agonists of H2AX (AID 1224845; active = well fitted activation curve with a large enough effect in the signal ratio in the repeat runs, not every such curve was filed as active; the % refers to the signal ratio; also: potency is read from the fitted curve at half-maximal effect). In a few lines:
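Wild-type CHO-K1 cells, plated overnight, exposed 3hr at 37C to 15 concentrations (0.76% DMSO final). Lysed, then HTRF anti-pH2AX (S139) cryptate and anti-H2AX-d2 antibodies, 24 hr room temperature; 665/620 nm emission read.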

A short description of test [3]: qHTS assay to identify small molecule agonists of the hypoxia (HIF-1) signaling pathway (AID 1224846; active = well fitted activation curve with a large enough effect in the signal ratio in the repeat runs, not every such curve was filed as active; the % refers to the signal ratio). The gist of the method:
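A low-serum medium (0.5% dialyzed FBS) holding 2,000 HRE-bla ME-180 cells per well is preincubated for 5 hrs, dosed with compounds by pintool, and kept a further 17 hrs at 37C, 5% CO2 before CCF4-AM FRET detection of beta-lactamase.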

The nature of test [4]: qHTS RealTime-Glo MT Cell Viability Assay in HepG2 cells - 24 hour (AID 1224867). Also: nearly all actives have a fitted effect of over 50% in size. In a few lines: (§1)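 Luminescence read-out: viable HepG2 cells reduce a prosubstrate to a NanoLuc substrate, giving a signal proportional to live cell number. Reads taken at 0, 8, 16, 24, 32 and 40 h of compound exposure at 37 C.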
The nature of test [5]: qHTS RealTime-Glo MT Cell Viability Assay in HEK293 cells - 32 hour (AID 1224868). Also: nearly all actives have a fitted effect of over 50% in size. Also: potency is read from the fitted curve at half-maximal effect. The gist of the method: (§2)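 Nonlytic real-time viability readout: viable cells convert prosubstrate to NanoLuc substrate, giving luminescence proportional to live cell number. HEK293, 600 cells/well, compound added after 5 h, continuous culture at 37 C.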
A short description of test [6]: A CellTox Green Cytotoxicity Assay to monitor cytotoxicity in HEK293 cells - 0 hour (AID 1224869). Also: nearly all actives have a fitted effect of over 50% in size. In a few lines: (§3)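 Fluorescence intensity, read at 0, 8, 16, 24, 32 and 40 h of compound treatment, reflected dye binding to DNA of dead HEK293 cells; compounds (23 nL, DMSO) were added 5 h after plating cells with reagent.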
Test [7] can be described thus: A CellTox Green Cytotoxicity Assay to monitor cytotoxicity in HEK293 cells - 40 hour (AID 1224871). Also: nearly all actives have a fitted effect of over 45% in size. Also: potency is read from the fitted curve at half-maximal effect. In a few lines: as §3
Test [8] is described as follows: qHTS RealTime-Glo MT Cell Viability Assay in HEK293 cells - 16 hour (AID 1224872). Also: nearly all actives have a fitted effect of over 50% in size. Also: potency is read from the fitted curve at half-maximal effect. In a few lines:
as §2

Test [9] is described as follows: qHTS RealTime-Glo MT Cell Viability Assay in HepG2 cells - 8 hour (AID 1224873). Also: nearly all actives have a fitted effect of over 55% in size. The gist of the method:
(§4)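 HepG2 cells (600/well) mixed with RealTime-Glo MT reagent, settled 5 h at 37 C/5% CO2 before compound addition. Nonlytic NanoLuc luminescence from viable-cell prosubstrate reduction read repeatedly during 40 h treatment at 37 C.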

Test [10] in a line: qHTS RealTime-Glo MT Cell Viability Assay in HEK293 cells - 40 hour (AID 1224874). Also: nearly all actives have a fitted effect of over 50% in size. Also: potency is read from the fitted curve at half-maximal effect. The note with it: RealTime-Glo luminescence; max response: stronger effect = lower value. The gist of the method: (§5)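 Viable HEK293 cells reduce a cell-permeant prosubstrate; the product diffuses out and is consumed by NanoLuc in the medium to give light. Compounds went in after a 5 h incubation and plates were read over the treatment course.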

Test [11] can be described thus: A CellTox Green Cytotoxicity Assay to monitor cytotoxicity in HepG2 cells - 16 hour (AID 1224876). Also: nearly all actives have a fitted effect of over 45% in size. Also: potency is read from the fitted curve at half-maximal effect. The gist of the method:
(§6)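 Using 1536-well format, dye-containing HepG2 suspension was seeded, allowed 5 h at 37 C/5% CO2, dosed by pintool with compounds, positive and negative controls, and imaged for fluorescence across 40 h.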

Test [12] is described as follows: qHTS RealTime-Glo MT Cell Viability Assay in HepG2 cells - 32 hour (AID 1224877). Also: nearly all actives have a fitted effect of over 55% in size. In a few lines: as §1
A short description of test [13]: A CellTox Green Cytotoxicity Assay to monitor cytotoxicity in HepG2 cells - 40 hour (AID 1224879). Also: nearly all actives have a fitted effect of over 40% in size. Also: potency is read from the fitted curve at half-maximal effect. The gist of the method:
as §6

The nature of test [14]: qHTS RealTime-Glo MT Cell Viability Assay in HEK293 cells - 0 hour (AID 1224880). Also: top concentration of the series differs between compounds; nearly all actives have a fitted effect of over 45% in size. The gist of the method: as §5
Test [15] in a line: qHTS assay to identify small molecule agonists of H2AX - cell viability counter screen (AID 1224847; calls by dose curve; also: nearly all actives have a fitted effect of over 30% in size; also: potency is read from the fitted curve at half-maximal effect). In a few lines: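 For this counter screen, overnight-attached CHO-K1 cells received test compounds (15 concentrations, 0.76% DMSO final); 3 hr later at 37C, CellTiter-Glo reagent was added and luminescence recorded after 30 min at room temperature.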
Test [16] can be described thus: qHTS RealTime-Glo MT Cell Viability Assay in HepG2 cells - 40 hour (AID 1224870). Also: nearly all actives have a fitted effect of over 50% in size. The gist of the method:
as §4

Test [17] in a line: A CellTox Green Cytotoxicity Assay to monitor cytotoxicity in HEK293 cells - 24 hour (AID 1224875). Also: nearly all actives have a fitted effect of over 45% in size. The gist of the method: as §3
A short description of test [18]: A CellTox Green Cytotoxicity Assay to monitor cytotoxicity in HepG2 cells - 24 hour (AID 1224878). Also: nearly all actives have a fitted effect of over 45% in size. In a few lines: as §6
The nature of test [19]: qHTS assay to identify small molecule antagonists of the estrogen related receptor (ERR) signaling pathway from Tox21 library (AID 1224848). Also: nearly all actives have a fitted effect of over 50% in size. Also: potency is read from the fitted curve at half-maximal effect. The gist of the method:
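Luminescent reporter read-out (ONE-Glo) from NTP's ERR cell line after 18 h treatment at 37 C with DMSO-dissolved Tox21 compounds; cells pre-plated 6 h beforehand at 2,000 per well.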

The nature of test [20]: qHTS assay to identify small molecule agonists of the estrogen related receptor (ERR) signaling pathway from Tox21 library (AID 1224849; calls by dose curve; also: nearly all actives have a fitted effect of over 15% in size). Conditions: ERR reporter cell line, ONE-Glo luciferase, 18 h. The gist of the method:
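Screening used an NTP-provided ERR luciferase cell line. Compounds in DMSO were added 6 h after seeding and left 18 h at 37 C before a 30 min ONE-Glo step and luminescence reading.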
% is scaled to controls: 0 for no effect and ±100 for the full control effect.

With `S=C1NCCN1`, the Potency result in test [1], in test [2], in test [4], in test [5], in test [6] and in test [7] was “inactive” throughout. Further, the Potency result in test [8], in [9], in test [11], in test [12], in [13] and in test [14] was “inactive” each time. Besides, the outcome in test [3] was inactive. Moreover, in [10], the max response is 5.45% (inactive) and 5.82% (inactive).
As to `CNC(=O)N(C)c1nnc(C(C)(C)C)s1`, the Potency entry in [1], in test [2], in test [15], in test [4], in test [5] and in test [16] was “inactive” in each case. Further, the Potency result in [7], in test [8], in [9], in test [17], in test [11] and in test [12] was “inactive” in each case. Moreover, the Potency entry in test [18], in test [13] and in test [14] was “inactive” in each case. Besides, the max response in [10] was -13.1% (inactive) and 0.0487% (inactive).
`O=C(O)CC[N+](=O)[O-]`: the Potency result in test [1], in [2], in test [15], in [4], in test [5] and in test [6] was “inactive” each time. Further, the Potency entry in test [7], in [8], in [9], in [11], in test [12] and in test [18] was “inactive” throughout. For the same compound, the Potency result in [13] and in test [14] was “inactive” in each case. Also, the max response in test [10] is 0.345% (inactive) and -3.12% (inactive).
Turning to `Clc1nc(Cl)nc(Cl)n1`, the Potency entry in test [1], in test [2], in [4], in [5], in test [6] and in test [16] was “inactive” throughout. Also, the Potency entry in [7], in test [8], in test [9], in [17], in test [11] and in test [12] was “inactive” throughout. Moreover, the Potency entry in test [13] and in test [14] was “inactive” throughout. Besides, the compound was called inactive in [3]. Also, in test [10], the max response was 10.8% (inactive) and -11.8% (inactive).
In the case of `CCC(=O)O[C@H]1CC[C@H]2[C@@H]3CCC4=CC(=O)CC[C@]4(C)[C@H]3CC[C@]12C`, the Potency in test [1] is 54.9 µM (active) and inactive; in test [15], 101 µM (active) and inactive; in test [5] it was 19.5 µM (active) and 23.9 µM (active); in test [7], 19.5 µM (active) and 21.3 µM (active); in test [8] it was 21.9 µM (active) and 23.9 µM (active); in test [10], 19.5 µM (active) and 23.9 µM (active). Further, the Potency was 38.9 µM (active) in test [11]; 49 µM (active) and inactive in test [13]. Moreover, the Potency entry in test [2], in [4], in test [6], in [9] and in test [12] was “inactive” throughout.
Turning to `Nc1ccncc1`, the Potency result in test [1], in test [2], in test [15], in test [4], in test [5] and in [6] was “inactive” throughout. Besides, the Potency entry in [7], in test [8], in test [9], in test [17], in test [11] and in test [12] was “inactive” each time. Further, the Potency result in test [18], in test [13] and in test [14] was “inactive” throughout. Also, the max response in test [10] is 2.45% (inactive) and 3.84% (inactive).
As to `Cc1ccccc1[N+](=O)[O-]`, the Potency result in test [1], in test [2], in [4], in [5], in test [6] and in [16] was “inactive” throughout. Moreover, the Potency result in [7], in [8], in test [9], in [17], in test [11] and in [12] was “inactive” throughout. In addition, the Potency entry in [13] and in [14] was “inactive” in each case. Also, in test [3], the result was inactive. The max response in test [10] is 1.02% (inactive) and 16.9% (inactive).
On to `COP(=O)(OC)OC`, for which the Potency result in [1], in test [2], in test [15], in [19], in [4] and in test [5] was “inactive” in each case. For the same compound, the Potency result in test [6], in test [16], in [7], in test [8], in [9] and in test [11] was “inactive” in each case. Moreover, the Potency result in test [12], in test [18] and in test [14] was “inactive” throughout. Besides, the activity change, positive = activation in test [20] (at 92.4 µM (top of the series)) is -30.8% (inactive) and 3.29% (inactive). Also, the max response in [10] was 4.65% (inactive). For the same compound, the Potency in test [13] was 19.7 µM (active) and inactive.
`NCc1cccnc1`: the Potency entry in test [1], in [2], in test [15], in test [19], in test [4] and in test [5] was “inactive” each time. In addition, the Potency entry in [6], in test [16], in test [7], in test [8], in test [9] and in test [11] was “inactive” throughout. In addition, the Potency result in test [12], in test [18], in test [13] and in test [14] was “inactive” throughout. The activity change, positive = activation was 0.61% (inactive) in [20] (at 42.5 µM (top of the series)) and 4.26% (inactive) in [20] (at 92.4 µM (top of the series)). In test [10], the max response is 0.404% (inactive) and -2.08% (inactive).
Take `N[C@@H](Cc1ccc(N(CCCl)CCCl)cc1)C(=O)O`: the Potency in test [1] was 23.5 µM (active) and 23.9 µM (active); in test [2], 38.4 µM (active) and 43.8 µM (active); in [5] it was 5.27 µM (active); in test [10] it was 4.69 µM (active). Also, the Potency entry in test [15], in [4], in [6], in [16], in test [7] and in test [8] was “inactive” in each case. Moreover, the Potency result in test [9], in test [11], in [12] and in [14] was “inactive” throughout.
For `CCC(CC)Nc1c([N+](=O)[O-])cc(C)c(C)c1[N+](=O)[O-]`, the Potency entry in test [1], in test [2], in test [15], in test [19], in test [4] and in test [5] was “inactive” in each case. For the same compound, the Potency result in test [6], in [16], in [7], in test [8], in test [9] and in [17] was “inactive” throughout. In addition, the Potency result in test [11], in [12], in test [13] and in test [14] was “inactive” each time. The activity change, positive = activation in test [20] (at 92.4 µM (top of the series)) is -5.44% (inactive) and 8% (inactive). Also, in [10], the max response is 7.22% (inactive).
As for `C#CCOS(=O)OC1CCCCC1Oc1ccc(C(C)(C)C)cc1` (stereo not drawn), the Potency in test [1] is 43.6 µM (active); in test [15], 4.5 µM (active); in test [19], 1.37 µM (active) and 1.54 µM (active); in [5], 13.8 µM (active) and 19.5 µM (active); in test [7], 21.9 µM (active); in test [8], 17.4 µM (active) and 19.5 µM (active). Further, in [10], the Potency is 7.77 µM (active) and 21.9 µM (active). The Potency result in test [2], in [16], in test [11], in test [13] and in test [14] was “inactive” throughout. In addition, the activity change, positive = activation in test [20] (at 92.4 µM (top of the series)) was -66% (inactive) and -59.3% (inactive).
